POLB inh: qHTS Assay for Inhibitors of DNA Polymerase Beta. P06746. Pol beta primer extension/strand displacement, fluorescence kinetic. Potency, µM (highest dose often 114 µM), usual class: inhibitors. actives 1.3% (n = 340,000). AID 485314, 2010
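Homogeneous kinetic assay of primer extension and strand displacement by 10 nM Pol beta, preincubated 15 min at room temperature with compound before 50 nM substrate (final) was added. Read at 0 and 10 min; four-parameter Hill fit.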
Pol eta inh: qHTS for Inhibitors of Polymerase Eta | DNA polymerase eta (Homo sapiens), Q9Y253 | recombinant Pol eta, fluorescent DNA replication assay | Potency, µM (series often up to 114 µM), most hits filed as inhibitors | actives 1.2% (n = 390,000) | AID 588591, 2011
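Fluorescent replication assay: 50 nM final substrate added after a 15 min room-temperature compound preincubation with 10 nM enzyme. Signal taken at 0 min and again at 10 min.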
Pol iota inh: qHTS for Inhibitors of Polymerase Iota; DNA polymerase iota (Homo sapiens), Q9UNA4; AID 588590, 2011; Pol iota fluorescent replication assay, 10 min; Potency, µM (highest dose often 115 µM), most hits filed as inhibitors; actives 1% (n = 390,000)
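Fluorescent replication assay read twice, at 0 min and 10 min after adding 50 nM (final) substrate. Enzyme (10 nM) and compounds were first incubated 15 min at room temperature; enzyme-free buffer wells were negative controls.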
Pol kappa inh: qHTS for Inhibitors of Polymerase Kappa; Potency, µM (top dose mostly 107 µM), hits mostly inhibitors; purified Pol kappa, fluorescent DNA synthesis assay, 10 min; DNA polymerase kappa (Homo sapiens), Q9UBT6; actives 0.53% (n = 400,000)
Target sequence (Q9UBT6 whole entry, looked up): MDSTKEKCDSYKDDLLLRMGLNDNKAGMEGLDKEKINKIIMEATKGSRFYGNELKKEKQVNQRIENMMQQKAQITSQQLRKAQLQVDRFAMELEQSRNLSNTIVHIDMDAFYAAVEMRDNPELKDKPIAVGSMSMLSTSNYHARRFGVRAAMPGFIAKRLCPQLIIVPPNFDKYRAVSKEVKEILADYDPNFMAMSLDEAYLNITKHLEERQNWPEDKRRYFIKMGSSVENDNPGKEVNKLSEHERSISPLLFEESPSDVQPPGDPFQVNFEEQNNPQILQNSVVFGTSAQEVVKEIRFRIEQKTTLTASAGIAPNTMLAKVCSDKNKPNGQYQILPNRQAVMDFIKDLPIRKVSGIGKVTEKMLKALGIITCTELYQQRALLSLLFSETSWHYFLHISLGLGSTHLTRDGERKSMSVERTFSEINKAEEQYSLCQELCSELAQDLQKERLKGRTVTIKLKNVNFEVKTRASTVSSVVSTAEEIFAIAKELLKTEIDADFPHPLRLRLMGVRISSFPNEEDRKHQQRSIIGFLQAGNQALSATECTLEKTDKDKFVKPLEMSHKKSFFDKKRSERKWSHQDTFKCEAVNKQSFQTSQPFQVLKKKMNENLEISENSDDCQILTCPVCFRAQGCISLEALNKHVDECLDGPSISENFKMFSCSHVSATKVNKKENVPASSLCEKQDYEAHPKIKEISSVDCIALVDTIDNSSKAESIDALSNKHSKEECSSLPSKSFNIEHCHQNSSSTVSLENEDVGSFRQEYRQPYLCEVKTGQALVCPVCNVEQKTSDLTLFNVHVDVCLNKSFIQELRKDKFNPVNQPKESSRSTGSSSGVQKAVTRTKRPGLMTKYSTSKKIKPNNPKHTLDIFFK
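Here, compound and 10 nM enzyme are combined for 15 min at room temperature; adding 50 nM substrate (final) starts DNA synthesis, tracked by fluorescence at 0 and 10 min against buffer-only wells.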
PI5P4K alpha inh: qHTS for Inhibitors of phosphatidylinositol 5-phosphate 4-kinase (PI5P4K) | Phosphatidylinositol 5-phosphate 4-kinase type-2 alpha (Homo sapiens), P48426 | PI5P4Kalpha enzyme, ADP-Glo luminescence, 60 min; hits give low values | max response, % | actives 1.2% (n = 330,000) | AID 652105, 2013; active means max response of -50% or lower; inconclusive means between -30% and -50%; inactive means -30% or higher; further: value at the top dose of about 77 µM
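Reactions run in 0.038 M HEPES pH 7.4, 0.28 mM EGTA, 0.1% CHAPS and 5% DMSO, with PI5P4Kalpha, substrate, compound and 5 microM ATP final, one hour at room temperature. Readout is ADP-Glo luminescence.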
WRN helicase inh: qHTS for Inhibitors of WRN Helicase; Bifunctional 3'-5' exonuclease/ATP-dependent helicase WRN (Homo sapiens), Q14191; WRN helicase unwinding, fluorescent forked duplex, kinetic; Potency, µM (top dose mostly 114 µM), actives largely listed as inhibitors; actives 0.46% (n = 360,000); further: nearly all actives have a fitted effect of over 55% in size
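Enzyme (20 nM final) and test compound sit together 15 min at room temperature before substrate addition. Substrate is a single-forked duplex oligonucleotide (100 nM) labelled with fluorophore and quencher, with 2 mM ATP; helicase unwinding raises red fluorescence, read kinetically.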
Numbers stand for hits; [ ] = remark or other dose. Rows were chosen to be rich in hits. Some 2.8% of all compounds tested hit in one or more screens of this group. Unless noted, the call rests on the fitted dose curve; in most records, active means well fitted curve in the direction sought with a large enough effect; inconclusive means small, poorly fitted or top-dose-only effect, or another doubt; inactive means no such curve, though single readings can be large; an effect the other way counts as inactive or inconclusive.

For Cc1cccc(N(Cc2cc(=O)[nH]c3ccccc23)C(=O)CCl)c1 the results were POLB inh inconclusive, Pol eta inh 44.7µM, Pol iota inh inconclusive, Pol kappa inh inactive, PI5P4K alpha inh inactive and WRN helicase inh inactive[11.6 µM].
For CCOC(=O)c1cnc(SCC(=O)Nc2ccc(NC(C)=O)c(OC)c2)nc1N the results were POLB inh inactive, Pol eta inh inactive, Pol iota inh inactive, Pol kappa inh inactive and WRN helicase inh inactive.
`Cc1cc(C)cc(OCCSc2nc(-c3cccs3)nc3cc(=O)[nH]n23)c1` gave POLB inh inconclusive, Pol eta inh inactive, Pol iota inh inconclusive and Pol kappa inh inactive.
Screening CN1C(=O)/C(=C/c2coc3ccc(O)cc3c2=O)SC1=S returned POLB inh inactive, Pol eta inh inactive, Pol iota inh inactive, Pol kappa inh inactive, PI5P4K alpha inh inactive and WRN helicase inh inactive.
O=C(/C=C/c1ccc(Br)cc1)c1ccco1 was read as POLB inh inactive, Pol eta inh inactive, Pol iota inh inconclusive, Pol kappa inh inactive, PI5P4K alpha inh inactive and WRN helicase inh inconclusive.
COc1cccc(-c2nc(SCC(=O)Nc3nc(-c4ccccc4)c(C)s3)[nH]c(=O)c2C#N)c1 was read as POLB inh inconclusive, Pol eta inh 79.4µM, Pol iota inh inconclusive, Pol kappa inh inactive, PI5P4K alpha inh inconclusive and WRN helicase inh inactive.
COC(=O)c1ccc(COC(=O)CNC(=O)c2cccs2)cc1 was read as POLB inh inactive, Pol eta inh inactive, Pol iota inh inactive, Pol kappa inh inactive, PI5P4K alpha inh inactive and WRN helicase inh inactive.
For CCCc1cc2c(=O)c(-c3nc4ccccc4s3)c(COCC(=O)O)oc2cc1O the results were POLB inh inactive, Pol eta inh 79µM, Pol iota inh inconclusive, Pol kappa inh inactive, PI5P4K alpha inh -74 and WRN helicase inh inactive.
For C[C@H](CO)N1C[C@H](C)[C@@H](CN(C)C(=O)Nc2ccccc2)Oc2ccc(NC(=O)Cn3cnnn3)cc2C1=O the results were Pol eta inh inactive, Pol iota inh inactive, Pol kappa inh inactive, PI5P4K alpha inh inactive and WRN helicase inh inactive.
For Nc1c(C(=O)NCCc2ccccc2)nnn1CC(=O)Nc1ccc(Cl)cc1 the results were POLB inh inconclusive, Pol eta inh inactive, Pol iota inh 79µM and Pol kappa inh inactive.
`C#CCOCCOCCOCCNc1nc(N2CCN(C(=O)CCCCCCCCCCNC(=O)Cn3cc(CCCCCN)nn3)CC2)nc(N2CCN(C(=O)CCCCCCCCCCNC(=O)Cn3cc(CCCCCN)nn3)CC2)n1` gave Pol eta inh inactive, Pol iota inh inconclusive, Pol kappa inh inactive, PI5P4K alpha inh -64 and WRN helicase inh 79µM.
COc1ccc(-n2[nH]c(C)cc2=O)cc1 was read as POLB inh inactive, Pol eta inh inactive, Pol iota inh 1.1µM, Pol kappa inh inactive, PI5P4K alpha inh inactive and WRN helicase inh inactive.
Cc1noc(C)c1C(=O)OCC(=O)Nc1ncc(Cl)c(C)c1Cl was read as Pol eta inh 20µM, Pol iota inh inconclusive, Pol kappa inh inactive, PI5P4K alpha inh inactive and WRN helicase inh inactive[11.6 µM].
O=c1c2ccccc2sn1-c1cccc(Cl)c1 was read as Pol eta inh inactive, PI5P4K alpha inh -101 and WRN helicase inh inactive.
Screening Cc1cccc(/C(N)=N/OC(=O)c2ccoc2C)c1 returned POLB inh inactive, Pol eta inh inactive, Pol iota inh inactive, Pol kappa inh inactive, PI5P4K alpha inh inactive and WRN helicase inh inactive.
`CN(CC(=O)Nc1cccc(F)c1)C(=O)CSc1ccccc1F` gave POLB inh 44.7µM, Pol eta inh inactive, Pol iota inh inconclusive, Pol kappa inh inactive, PI5P4K alpha inh inconclusive and WRN helicase inh inactive.
`CS(=O)(=O)N(CCc1ccccc1)CC(=O)N1CCCCCC1` gave Pol eta inh inactive, PI5P4K alpha inh inactive and WRN helicase inh inactive.
For O=C(Nc1nc(-c2ccco2)c(-c2ccco2)s1)c1c(F)cccc1Cl the results were Pol eta inh inconclusive, Pol iota inh inactive, Pol kappa inh inconclusive, PI5P4K alpha inh inactive and WRN helicase inh inactive.
Screening O=C(O)c1cccc(N2C(=O)C3C4C=CC(C4=C(c4ccccc4)c4ccccc4)C3C2=O)c1 (stereo unspecified) returned POLB inh 50µM, Pol eta inh inactive, Pol iota inh inactive, Pol kappa inh inactive, PI5P4K alpha inh inactive and WRN helicase inh inactive.
`C[C@@H]1CN([C@@H](C)CO)C(=O)CCCn2cc(nn2)CO[C@H]1CN(C)C(=O)Oc1ccccc1` gave Pol eta inh inactive, PI5P4K alpha inh inactive and WRN helicase inh inactive.
For CN1CCN(c2ccccc2NC(=O)c2ccc(N3CCCCC3)c([N+](=O)[O-])c2)CC1 the results were POLB inh inactive, Pol eta inh inactive, Pol iota inh inactive, Pol kappa inh inactive, PI5P4K alpha inh inactive and WRN helicase inh inactive.
Fc1ccc(C[n+]2csc3ccccc32)cc1 was read as POLB inh inactive, Pol eta inh inactive, Pol iota inh inactive, Pol kappa inh inactive, PI5P4K alpha inh inactive and WRN helicase inh 56µM.
O=C(O)c1cccc2c1C(=O)c1ccc(-c3ccc(F)cc3OCc3ccccc3)cc1S2(=O)=O was read as Pol eta inh 79µM, Pol iota inh inconclusive, Pol kappa inh inactive, PI5P4K alpha inh inactive and WRN helicase inh inactive[11.6 µM].
CCCn1c(SCC(=O)Nc2nnc(-c3ccccc3)s2)nnc1-c1ccccn1 was read as POLB inh 22µM, Pol eta inh inconclusive, Pol iota inh inconclusive, Pol kappa inh inactive, PI5P4K alpha inh inactive and WRN helicase inh inactive.
`NCc1ccccc1CC(=O)N[C@@H]1C(=O)N2C(C(=O)O)=C(CSc3nnnn3CC(=O)O)CS[C@@H]12` gave Pol kappa inh inactive[19.4 µM].
`O=S(=O)(Nc1nccs1)c1ccc(NS(=O)(=O)c2c(F)cc(F)c(Cl)c2F)cc1` gave Pol eta inh 50.1µM, Pol iota inh inconclusive, Pol kappa inh inactive, PI5P4K alpha inh inactive and WRN helicase inh inactive.
`COC(=O)C1CCN(C(=O)CSc2nnc(-c3ccccc3)o2)CC1` gave Pol eta inh inactive, Pol iota inh inactive, Pol kappa inh inactive, PI5P4K alpha inh inactive and WRN helicase inh inactive.
For CCOC(=O)c1cnc(SCC(=O)Nc2cc(OC)ccc2OC)nc1N the results were POLB inh 22.4µM, Pol eta inh inconclusive, Pol iota inh inactive, Pol kappa inh inactive, PI5P4K alpha inh inactive and WRN helicase inh inactive.
